In PubChem BioAssay (NCI) one finds growth data, which are given here for 40 compounds.

About 83,000 compounds went through this panel and 20% of them were active in at least one assay; those are over-represented in the sample as a whole.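 Single-concentration screen, 48 h exposure, 96-well plates. Endpoint: percent growth. Below 10 = active.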 Activity calls are given as the source filed them.

This assay relates to OVCAR-5 ovarian. As to the kind of experiment: NCI-60 one-dose screen, 48 h (100 = growth as untreated, 0 = no growth, -100 = all killed). The following applies: 10 µM unless noted. Here is the method:
Growth inhibition of the OVCAR-5 human tumor cell line is measured as a screen for anti-cancer activity. Cells are grown in 96 well plates and exposed to the test compound for 48 hours. Compounds are tested at a single concentration, which is 10^-5 M for most compounds. The reported endpoint is percent growth (GI% or GIPRCNT), where numbers from 0 - 100% represent growth inhibition, and numbers from -100% - 0 represent cell death. For example, a value of 40 represents 60% growth inhibition. A value of 0 means no net growth occurred over the course of the experiment. A value of -40 indicates 40% of cells at the beginning of the experiment died by the end of the experiment. A value of -100 means all cells are dead at the end of the experiment.
NCI-60 Human Tumor Cell Lines Screen was performed using the standard one-dose NCI protocol, which is described in more detail at https://dtp.cancer.gov/discovery_development/nci-60/default.htm.
Compounds with GIPRCNT values below 10 were considered active. Activity score was based on GIPRCNT using the following formula: […]
Score is 0 for GIPRCNT values of 100 or above, 50 for GIPRCNT values of 0, and 100 for GIPRCNT values of -100.
In the case of `CCCCN(CCCC)CCCN=c1nc2c(c(N)n1-c1ccccc1)c(=S)n(-c1ccccc1)c(=S)n2-c1ccccc1`, the growth was -60.2% (active).
For `COc1ccc(-c2nsc3c2NC(=O)CC3c2ccc3c(c2)OCO3)cc1` (stereo not given), the growth is 48.6% (inactive).
`CCN(C(=O)Nc1cccc2ccccc12)c1ccccc1`: the growth is 91.6% (inactive).
Turning to `CCC1CCc2nc3sc(C(=O)Nc4cccc(F)c4)c(N)c3cc2C1` (stereo not given), the growth was 90.5% (inactive).
Take `C=CCOc1c(Br)cc(Br)cc1Br`: the growth was 76.2% (inactive).
Next, `C=C(C)C1CCC2(C(=O)O)CCC3(C)C(CCC4C5(C)CCC(O)C(C)(C)C5CCC43C)C12` (stereo not given): -87.3% (active); `COc1ccc(/C=C/C(=O)c2ccc(NC(=O)CSc3nnc(-c4ccc(Cl)cc4)n3-c3ccccc3)cc2)cc1`: 123% (inactive); `COC(=O)C(C)NC1=C(Cl)C(=O)C(NC(C)C(=O)OC)=C(Cl)C1=O` (stereo not given): 111% (inactive).
Next, `F`: 10.6% [6.87 mM] (inactive); `Cc1ccc(/C=C/C(=N/N=C(N)N)c2ccccc2)cc1`: 54.4% (inactive).
For `C=CCn1c(C)nc2cc(Nc3nc(N4CCOCC4)nc4nc[nH]c34)ccc21`, the growth was 74.1% (inactive).
For the compound `O=c1c2sc3ncc(Cl)cc3c2nnn1-c1cccc(Cl)c1`, the growth was 86.2% (inactive).
As for `CCC(=O)NC(O)C(Cl)(Cl)C(C)Cl` (stereo not given), the growth is 105% (inactive).
Next, `CCCC(CCC)NCC(O)c1cc(-c2ccc(C(F)(F)F)cc2)nc(C(F)(F)F)c1` (stereo not given): -37.9% (active); `CCOC(=O)C1=C(C)NC(SCc2nnc(-c3ccc(Cl)cc3)o2)=NC1c1ccc(Br)cc1` (stereo not given): 93.9% (inactive); `COc1ccc2nc(C)cc(Nc3ccccc3O)c2c1`: 108% (inactive).
As to `CC(CN1CCN(C)CC1)CN1c2ccccc2Sc2ccc(C(F)(F)F)cc21` (stereo not given), the growth was 68% (inactive).
Next, `O=[N+]([O-])c1cccc([I+]c2ccccc2)c1`: 96.1% (inactive); `FC1(F)CCN(Cc2c[nH]c3cc(Cl)ccc23)C[C@H]1CCc1ccccc1`: 80.5% (inactive).
In the case of `CCOCC(O)(c1ccc(Cl)cc1)c1ccc(Cl)cc1`, the growth was 84.4% (inactive).
Next, `O=C(NCCNC(=O)c1cc(S(=O)(=O)NCCc2ccccc2)c(O)c(O)c1O)c1cc(S(=O)(=O)NCCc2ccccc2)c(O)c(O)c1O`: 82.3% (inactive).
Consider `O=c1[nH]cnc2nc[nH]c12`, for which the growth is 98.5% (inactive).
Regarding `COc1cc2c(cc1OC)C(=O)C(Br)CC2` (stereo not given), the growth was 73.7% (inactive).
On to `COc1ccc(OC)c(Nc2nc(-c3c(C)nc4sccn34)cs2)c1`, for which the growth was 97.9% (inactive).
Next, `Cc1ccc(CSCc2ccc(C(=O)NC3CC3)o2)cc1`: 76.3% (inactive).
Next, `COc1ccccc1NC(=O)OCC12COCN1COC2`: 96.4% (inactive); `COc1cc2nccc(Oc3ccc(NC(=O)C4(C(=O)Nc5ccc(F)cc5)CC4)cc3)c2cc1O`: 80.8% (inactive); `O=C(Nc1ccc(Oc2ccc(Nc3nc4ccccc4s3)cc2)cc1)Nc1ccc(Cl)c(C(F)(F)F)c1`: 23.6% (inactive).
In the case of `COc1cc(C(=O)/C=C/c2cn(-c3ccccc3)nc2-c2cccc(Nc3ccnc4cc(Cl)ccc34)c2)cc(OC)c1OC`, the growth was 112% (inactive).
Next, `CC[C@H](Nc1nc(C)nc(N)c1C#N)c1nc2cccc(NCc3ccc(C(=O)NO)cc3)c2c(=O)n1-c1ccccc1`: 22.5% (inactive); `CC(C)(C)c1ccc(Cn2c(-c3nonc3N)nc3ccccc32)cc1`: 99.2% (inactive).
Next, `COc1ccc(Nc2ncnc3c2sc2nc(C)cc(C)c23)cc1`: 93.1% (inactive); `Oc1ccc(Cl)cc1-c1cc(-c2ccccc2Cl)[nH]n1`: 87.9% (inactive).
Consider `CCSc1ccc([C@@H]2[C@@H](N)C(=O)N2c2cc(OC)c(OC)c(OC)c2)cc1`, for which the growth was 42.7% (inactive).
Turning to `CCOC(=O)c1c(NC(=O)c2ccccc2)sc2c(O)c(CN(CC)CC)ccc12`, the growth was 48.6% (inactive).
Turning to `CCCc1n(Cc2ccc3ccccc3c2)c2ccccc2[n+]1Cc1ccc2ccccc2c1`, the growth is -27.1% (active).
Regarding `Cc1ccc(NC(=O)c2[nH]c(SCCN(C)C)nc2-c2ccc(F)cc2)cc1C#Cc1cnc2cccnn12`, the growth was 11.6% (inactive).
As for `CC(C)COC(=O)NC(C)(C)C`, the growth was 97.9% (inactive).
For `O=C(c1ccccc1)N(CCCCl)C(=O)N(CCCCl)C(=O)c1ccccc1`, the growth is 87% (inactive).
Consider `COC(=O)c1cc2oc(/C=N/NC(=O)c3cc4oc(-c5cccc(C(F)(F)F)c5)cc4[nH]3)cc2n1Cc1ccccc1`, for which the growth was 107% (inactive).
